Measurements taken from PubChem BioAssay (NCI).
Values joined by “and” are separate entries in the source; they are usually repeats but may differ in a detail not shown here. Equal entries are not always repeated. This is part of a sample that, as a whole, favours compounds with a hit. Of some 83,000 tested, about 20% had one in any assay.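 Note: values are percent growth. 100 is the growth of untreated cells, values between 100 and 0 indicate rising inhibition; between -100 and 0 indicates cell death.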 Active and inactive are the calls of the source. How the source made its calls: active means growth percent below 10; inactive means the rest.

Legend:
Test in all cases: NCI-60 one-dose screen, 48 h (100 = growth as untreated, 0 = no growth, -100 = all killed)
Conditions in all cases: 10 µM unless noted
HCT-15 colon = system: HCT-15 colon
HT29 colon = system: HT29 colon
SNB-75 CNS = system: SNB-75 CNS
SNB-19 CNS = system: SNB-19 CNS
U251 CNS = system: U251 CNS
PC-3 prostate = system: PC-3 prostate
SK-MEL-5 melanoma = system: SK-MEL-5 melanoma
UACC-62 melanoma = system: UACC-62 melanoma
LOX IMVI melanoma = system: LOX IMVI melanoma
SK-MEL-2 melanoma = system: SK-MEL-2 melanoma
EKVX NSCLC = system: EKVX NSCLC
SN12C renal = system: SN12C renal
UO-31 renal = system: UO-31 renal
TK-10 renal = system: TK-10 renal
ACHN renal = system: ACHN renal
CAKI-1 renal = system: CAKI-1 renal
A498 renal = system: A498 renal
MOLT-4 leukemia = system: MOLT-4 leukemia
SK-MEL-28 melanoma = system: SK-MEL-28 melanoma
CCRF-CEM leukemia = system: CCRF-CEM leukemia

Measured: growth

Cc1c(C(=O)OCCCCOC(=O)c2c(C)n(C)c3scc[n+]23)[n+]2ccsc2n1C
inactive: HCT-15 colon 106% | HT29 colon 107% | SNB-75 CNS 80.5% | SNB-19 CNS 101% | U251 CNS 103% | PC-3 prostate 92.3% | SK-MEL-5 melanoma 142% | UACC-62 melanoma 95.7% | LOX IMVI melanoma 102% | SK-MEL-2 melanoma 106% | EKVX NSCLC 95.6% | SN12C renal 90.8% | UO-31 renal 78.9% | TK-10 renal 114% | ACHN renal 97.2% | CAKI-1 renal 101% | A498 renal 156% | MOLT-4 leukemia 94.9%

Cc1nc(Nc2ncc(C(=O)Nc3c(C)cccc3Cl)s2)cc(N2CCN(CCO)CC2)n1
active: HT29 colon 5.06% and -19.7% | SNB-75 CNS -32.6% and -35.7% | LOX IMVI melanoma -66.3% and -93.8% | UO-31 renal -0.429% and -14.3% | TK-10 renal -7.96% and -61.7% | ACHN renal 1.96% and -15.4% | CAKI-1 renal -44.3% and -28.7% | A498 renal -24.2% and -40.1%
inactive: HCT-15 colon 32.5% and 21.3% | SNB-19 CNS 68.7% and 40.1% | U251 CNS 57.6% and 37.2% | PC-3 prostate 54.1% and 40.7% | SK-MEL-5 melanoma 66.6% and 53.8% | UACC-62 melanoma 55.3% and 34.9% | SK-MEL-28 melanoma 64% and 36% | EKVX NSCLC 41.5% and 33.2% | SN12C renal 24% and 18.3% | CCRF-CEM leukemia 77.3% and 41.6% | MOLT-4 leukemia 66.1% and 29.6%

Cc1nn(-c2nc(-c3cc4ccccc4oc3=O)cs2)c(C)c1N=Nc1ccccc1
inactive: HCT-15 colon 106% | HT29 colon 103% | SNB-75 CNS 89.4% | SNB-19 CNS 101% | U251 CNS 88.8% | PC-3 prostate 106% | SK-MEL-5 melanoma 101% | UACC-62 melanoma 86.6% | LOX IMVI melanoma 96.7% | SK-MEL-28 melanoma 108% | SK-MEL-2 melanoma 113% | EKVX NSCLC 99.8% | SN12C renal 103% | UO-31 renal 79.3% | ACHN renal 108% | CAKI-1 renal 89.2% | A498 renal 100% | MOLT-4 leukemia 100%

COc1ccc(Cl)cc1Nc1nc(C(F)(F)F)ccc1C(=O)N/N=C/c1ccc(N(C)C)cc1
inactive: HCT-15 colon 87.3% | HT29 colon 107% | SNB-75 CNS 88.8% | SNB-19 CNS 86% | U251 CNS 92.6% | PC-3 prostate 97.3% | SK-MEL-5 melanoma 95.6% | UACC-62 melanoma 102% | LOX IMVI melanoma 95.2% | SK-MEL-28 melanoma 88.2% | SK-MEL-2 melanoma 82.5% | EKVX NSCLC 121% | SN12C renal 98.2% | UO-31 renal 98.3% | ACHN renal 96.6% | CAKI-1 renal 116% | A498 renal 109% | MOLT-4 leukemia 90.4%
active: CCRF-CEM leukemia -17.6%

N#CSc1c[nH]c2ccc(/C=C/C(=O)/C=C(/C=C/c3ccc4[nH]cc(SC#N)c4c3)OB(F)F)cc12
active: HCT-15 colon -73.7% | HT29 colon -53.6% | U251 CNS -27% | PC-3 prostate -22.5% | SK-MEL-5 melanoma 9.1% | UACC-62 melanoma -43% | LOX IMVI melanoma -91.4% | SK-MEL-2 melanoma -30.3% | EKVX NSCLC -5.64% | SN12C renal -38.1% | UO-31 renal -99.3% | TK-10 renal -0.38% | ACHN renal -86.4% | CAKI-1 renal -71.5% | CCRF-CEM leukemia -27.7% | MOLT-4 leukemia -37.9%
inactive: SNB-75 CNS 18% | SNB-19 CNS 38.2% | A498 renal 69.1%

Cc1ccc(-c2nc3nc(-c4ccc(F)cc4)nc(N4CCCNCC4)c3o2)cc1
inactive: A498 renal 77.5%
active: HCT-15 colon -84.5% | HT29 colon -81.6% | SNB-75 CNS -96% | SNB-19 CNS -94.4% | U251 CNS -93.2% | PC-3 prostate -85.2% | SK-MEL-5 melanoma -87.4% | UACC-62 melanoma -82.3% | LOX IMVI melanoma -88.6% | SK-MEL-2 melanoma -61.2% | EKVX NSCLC -75.6% | SN12C renal -91.2% | UO-31 renal -88.5% | TK-10 renal -93.8% | ACHN renal -99.3% | CAKI-1 renal -95.4% | CCRF-CEM leukemia -77.7% | MOLT-4 leukemia -61.1%

O=C1C(Nc2ccc(Cl)cc2)=C(I)C(=O)c2ncccc21
inactive: HT29 colon 43.1% | SNB-75 CNS 19.4% | SNB-19 CNS 69.3% | U251 CNS 30.3% | PC-3 prostate 37.1% | SK-MEL-2 melanoma 70% | EKVX NSCLC 62.2% | TK-10 renal 47.5% | A498 renal 99.6%
active: HCT-15 colon -40.4% | SK-MEL-5 melanoma -39.8% | UACC-62 melanoma -7.27% | LOX IMVI melanoma -68.6% | SN12C renal -22.1% | UO-31 renal -51% | ACHN renal -98.8% | CAKI-1 renal -17% | MOLT-4 leukemia -1.19%

O=[N+]([O-])c1cc(C(F)(F)F)ccc1Sc1ccc(C(F)(F)F)cc1[N+](=O)[O-]
inactive: HCT-15 colon 71.2% | HT29 colon 18.5% | SNB-75 CNS 86% | SNB-19 CNS 91.5% | U251 CNS 83.9% | PC-3 prostate 84.6% | SK-MEL-5 melanoma 82.7% | UACC-62 melanoma 77.8% | LOX IMVI melanoma 28.1% | SK-MEL-2 melanoma 73.3% | EKVX NSCLC 87% | SN12C renal 72.8% | UO-31 renal 77.3% | TK-10 renal 98.7% | ACHN renal 86.6% | CAKI-1 renal 44.7% | A498 renal 87% | CCRF-CEM leukemia 14.5%
active: MOLT-4 leukemia 9.53%

OCCN1CCN(CC/C=C2\c3ccccc3Sc3ccc(Cl)cc32)CC1
46.5% (inactive) and -10.9% (active): SK-MEL-2 melanoma
-17.7% (active) and 23.8% (inactive): CCRF-CEM leukemia
39.9% (inactive) and 2.89% (active): UO-31 renal
inactive: SNB-75 CNS 60.2% and 133% | SNB-19 CNS 58.4% and 72.6% | U251 CNS 27.6% and 28.6% | PC-3 prostate 33.6% and 39.2% | EKVX NSCLC 80.8% and 60.3% | SN12C renal 63% and 64.3% | TK-10 renal 57.7% | ACHN renal 58.5% and 71.1% | CAKI-1 renal 53.5% | A498 renal 45.4% and 60.5%
active: HCT-15 colon -38.8% and 8.86% | HT29 colon -41.8% and -43.3% | SK-MEL-5 melanoma -83.5% and -91.7% | UACC-62 melanoma -93.8% and -68.5% | LOX IMVI melanoma -30.2% and 1.96% | MOLT-4 leukemia -52.7% and -10.3%

CCN(CC)CC#CCOC(=O)[C@]1(C)CCC[C@]2(C)c3ccc(C(C)C)cc3CC[C@@H]12
inactive: HCT-15 colon 52.4% | HT29 colon 46.5% | SNB-75 CNS 97.5% | SNB-19 CNS 92% | U251 CNS 79.7% | PC-3 prostate 64.3% | SK-MEL-5 melanoma 77.1% | UACC-62 melanoma 71.8% | LOX IMVI melanoma 92.6% | SK-MEL-2 melanoma 98.6% | EKVX NSCLC 86.6% | SN12C renal 83.8% | UO-31 renal 65% | TK-10 renal 102% | ACHN renal 92.1% | CAKI-1 renal 94.5% | A498 renal 82.9% | MOLT-4 leukemia 82.9%
active: CCRF-CEM leukemia 4.53%

CC[C@H](C)[C@H](NC(=O)[C@@H](N)CCC(N)=O)C(=O)N[C@@H](Cc1ccc(O)cc1)C(=O)N[C@@H](CCCCN)C(=O)N[C@@H](CCCCN)C(=O)N[C@@H](Cc1ccc(O)cc1)C(=O)N[C@@H](CCCNC(=N)N)C(=O)N[C@H](C(=O)N[C@@H](Cc1c[nH]c2ccccc12)C(=O)N[C@@H](Cc1ccc(O)cc1)C(=O)N[C@@H](CCCNC(=N)N)C(=O)N[C@@H](CCCCN)C(=O)N[C@@H](C)C(=O)N[C@@H](Cc1c[nH]c2ccccc12)C(=O)N[C@@H](CCCCN)C(=O)N[C@H](C(=O)N[C@@H](CC(C)C)C(=O)NCC(=O)N[C@@H](CCCCN)C(=O)N[C@H](C(N)=O)C(C)C)C(C)C)[C@@H](C)O
active: HCT-15 colon 4.9% | PC-3 prostate -37% | SK-MEL-5 melanoma -38% | UACC-62 melanoma -71.2% | EKVX NSCLC -34.5% | TK-10 renal 8.22% | CAKI-1 renal 7.94% | CCRF-CEM leukemia 5.19%
inactive: HT29 colon 63.6% | SNB-75 CNS 15.5% | SNB-19 CNS 49.3% | U251 CNS 23.7% | LOX IMVI melanoma 69.8% | SK-MEL-2 melanoma 43.3% | SN12C renal 12.4% | UO-31 renal 76% | ACHN renal 65.6% | A498 renal 64.6% | MOLT-4 leukemia 52.9%

CCCCCCCCCCCCC[C@H](O)C[C@H](O)[C@H](C)N
inactive: HCT-15 colon 97.8% [1.25 µM] | HT29 colon 103% [1.25 µM] | SNB-75 CNS 129% [1.25 µM] | SNB-19 CNS 104% [1.25 µM] | U251 CNS 85.2% [1.25 µM] | PC-3 prostate 97% [1.25 µM] | SK-MEL-5 melanoma 97.6% [1.25 µM] | UACC-62 melanoma 113% [1.25 µM] | LOX IMVI melanoma 90.8% [1.25 µM] | SK-MEL-28 melanoma 115% [1.25 µM] | SK-MEL-2 melanoma 113% [1.25 µM] | EKVX NSCLC 99.4% [1.25 µM] | SN12C renal 105% [1.25 µM] | UO-31 renal 112% [1.25 µM] | ACHN renal 102% [1.25 µM] | A498 renal 93.7% [1.25 µM] | MOLT-4 leukemia 51.7% [1.25 µM]

CCOC(=O)CC1CSC(c2cccc(Cl)c2)=N1 (stereo unspecified)
inactive: HCT-15 colon 106% | HT29 colon 102% | SNB-75 CNS 106% | SNB-19 CNS 106% | U251 CNS 102% | PC-3 prostate 103% | SK-MEL-5 melanoma 100% | UACC-62 melanoma 101% | LOX IMVI melanoma 95.7% | SK-MEL-2 melanoma 109% | EKVX NSCLC 100% | SN12C renal 106% | UO-31 renal 96.4% | TK-10 renal 92.1% | ACHN renal 109% | CAKI-1 renal 97.8% | A498 renal 81.9% | CCRF-CEM leukemia 102% | MOLT-4 leukemia 95%

C=C1CCC2C3(C)COC(c4ccc(NC(C)=O)cc4)OC3CCC2(C)C1C/C=C1/C(=O)OCC1O (stereo unspecified)
inactive: HCT-15 colon 63.3% | HT29 colon 52.2% | SNB-75 CNS 63.9% | SNB-19 CNS 83.6% | U251 CNS 54.7% | PC-3 prostate 42.2% | SK-MEL-5 melanoma 29% | UACC-62 melanoma 81% | LOX IMVI melanoma 55.4% | SK-MEL-2 melanoma 84.4% | EKVX NSCLC 39.6% | SN12C renal 91.6% | UO-31 renal 68.3% | TK-10 renal 75.3% | ACHN renal 65.8% | CAKI-1 renal 87.7% | A498 renal 57% | CCRF-CEM leukemia 27.3% | MOLT-4 leukemia 26.7%
